Source: the supplement of paper PMC10933113
± gives the uncertainty stated by the source.

These compounds were tested on THP-1 (assay: CD86 surface expression induction over DMSO control (% over DMSO); higher = stronger dendritic cell activation). Conditions: exposure time: 24 h.
Protocol: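 hCLAT-like CD54 and CD86 surface expression on THP1 cells after 24 h exposure at a single concentration (highest non-cytotoxic concentration, or 100-200 µM if not cytotoxic). Flow cytometry (iQue) was run on 5,000 live cells.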
With `C=CC(C)(CCC=C(C)C)OC(=O)CC(C)C` (stereo not given) [Linalyl isovalerate] (200 µM) the “CD86 surface expression induction” value was 4.35 ± 0.78.
In the case of `CC(C)(C)OC(=O)c1ccc(O)cc1` [tert-Butyl 4-hydroxybenzoate] (100 µM), the “CD86 surface expression induction” value is reported as -2.42 ± 14.
For `COC(=O)Nc1nc2cc(Sc3ccccc3)ccc2[nH]1` [Fenbendazole] (100 µM), the “CD86 surface expression induction” value was -18.1 ± 26.
`CCCCCCCC/C=C\CCCCCCCC(=O)N(C)CC(=O)O` [Oleyl sarcosine] (100 µM) was tested, and the “CD86 surface expression induction” value was -14.4 ± 36.
For `CCCCCCCCCCCCCCCC[N+](C)(C)Cc1ccccc1` [Benzylhexadecyldimethylammonium chloride] (10 µM), the “CD86 surface expression induction” value was 57.5 ± 17.
`C=CCOC(=O)/C=C\C(=O)OCC=C` [Diprop-2-en-1-yl (2Z)-but-2-enedioate] (203 µM) was tested, and the “CD86 surface expression induction” value was 29.9 ± 1.4.
For `O=C1c2cccc(O)c2C(=O)c2c(O)cccc21` [Danthron] (100 µM), the “CD86 surface expression induction” value was 6.93 ± 0.81.
With `CCCCOCCOCCOCCO` [2-[2-(2-Butoxyethoxy)ethoxy]ethanol] (115 µM) the “CD86 surface expression induction” value was 12.7 ± 12.
For `C/C=C1\C(=O)C[C@H]2[C@@H]3CCC4=CC(=O)CC[C@]4(C)[C@H]3CC[C@]12C` [Guggulsterone Z] (100 µM), the “CD86 surface expression induction” value was -9.87 ± 7.2.
`CCCCCCCCCCC=CC1CC(=O)OC1=O` (stereo not given) [3-(Dodecenyl)dihydro-2,5-furandione] (200 µM) was tested, and the “CD86 surface expression induction” value was -8.58 ± 3.
In the case of `O=C(Oc1ccccc1)c1ccccc1O` [Phenyl salicylate] (200 µM), the “CD86 surface expression induction” value is reported as -3.35 ± 5.3.
With `COc1cc(C(C)(C)C)c(O)c(C(C)(C)C)c1` [2,6-Di-tert-butyl-4-methoxyphenol] (200 µM) the “CD86 surface expression induction” value was 18.9 ± 43.
With `CCN(CC)CCSC(=O)C(c1ccccc1)c1ccccc1` [Thiphenamil] (200 µM) the “CD86 surface expression induction” value was 107 ± 65.
For `O=C(O)CCCCCCCCC(=O)O` [Decanedioic acid] (200 µM), the “CD86 surface expression induction” value was -3.64 ± 3.
In the case of `C=CC(=O)OCCOC(=O)CCC(=O)O` [4-[2-(Acryloyloxy)ethoxy]-4-oxobutanoic acid] (200 µM), the “CD86 surface expression induction” value is reported as -12.9 ± 36.
In the case of `Nc1cc(-c2ccncc2)c[nH]c1=O` [Amrinone] (100 µM), the “CD86 surface expression induction” value is reported as -0.14 ± 4.2.
`Nc1ccccc1N` [1,2-Phenylenediamine*] (200 µM) was tested, and the “CD86 surface expression induction” value was 88.8 ± 49.
`CCN(CC)CCOc1ccc2c(c1)C(=O)c1cc(OCCN(CC)CC)ccc1-2` [Tilorone] (200 µM) was tested, and the “CD86 surface expression induction” value was 58 ± 31.
For `CC(C)=CCC/C(C)=C\CO` [(2Z)-3,7-Dimethylocta-2,6-dien-1-ol] (200 µM), the “CD86 surface expression induction” value was 6.83 ± 19.
In the case of `CC1=C(/C=C/C(C)=C/C=C/C(C)=C/C=O)C(C)(C)CCC1` [13-cis-Retinal (Vitamin A aldehyde)] (100 µM), the “CD86 surface expression induction” value is reported as 64.3 ± 98.
With `O=C(CS)Nc1ccccc1` [Thioglycolic acid anilide] (300 µM) the “CD86 surface expression induction” value was 34.4 ± 2.
With `CO[C@@]12[C@H](COC(N)=O)C3=C(C(=O)C(C)=C(N)C3=O)N1C[C@@H]1N[C@@H]12` [Mitomycin C] (100 µM) the “CD86 surface expression induction” value was 60.5 ± 16.
For `Clc1ccc2c(c1)Nc1ccccc1S2` [2-Chlorophenothiazine] (100 µM), the “CD86 surface expression induction” value was -11 ± 14.
`Nc1ncn([C@@H]2O[C@H](CO)[C@@H](O)[C@H]2O)c(=O)n1` [5-Azacytidine] (10 µM) was tested, and the “CD86 surface expression induction” value was -17.2 ± 5.3.
`N=C(N)NN=C(/C=C/c1ccc([N+](=O)[O-])o1)/C=C/c1ccc([N+](=O)[O-])o1` [Nitrovin] (10 µM) was tested, and the “CD86 surface expression induction” value was 88.4 ± 21.
`c1ccc2[nH]c(-c3cscn3)nc2c1` [Thiabendazole] (100 µM) was tested, and the “CD86 surface expression induction” value was 6.44 ± 20.
In the case of `Oc1c(Br)cc(Br)c2cccnc12` [Broxyquinoline] (100 µM), the “CD86 surface expression induction” value is reported as 57.8 ± 75.
`O=C(/C=C/C=C/c1ccc2c(c1)OCO2)N1CCCCC1` [Piperine] (100 µM) was tested, and the “CD86 surface expression induction” value was -4.64 ± 6.3.
In the case of `CC(C)(C)c1cc(O)ccc1O` [tert-Butylhydroquinone] (100 µM), the “CD86 surface expression induction” value is reported as 66.8 ± 57.
With `Oc1ccc2cc(SSc3ccc4cc(O)ccc4c3)ccc2c1` [6-Hydroxy-2-naphthyl disulfide] (100 µM) the “CD86 surface expression induction” value was 67.2 ± 57.
In the case of `Cc1ccc2c(c1[N+](=O)[O-])C(=O)c1ccccc1C2=O` [2-Methyl-1-nitroanthraquinone] (10 µM), the “CD86 surface expression induction” value is reported as 7.64 ± 3.5.
In the case of `O=CC(=O)c1ccccc1` [Phenyl glyoxal] (100 µM), the “CD86 surface expression induction” value is reported as 4.41 ± 2.
In the case of `c1ccc2cc3c(ccc4ccccc43)cc2c1` [Benz(a)anthracene] (200 µM), the “CD86 surface expression induction” value is reported as -20.1 ± 26.
In the case of `Nc1ccc2cc3ccccc3cc2c1` [2-Aminoanthracene] (200 µM), the “CD86 surface expression induction” value is reported as -10.7 ± 9.7.
`O=c1cc(-c2ccccc2)oc2cc(O)cc(O)c12` [Chrysin] (100 µM) was tested, and the “CD86 surface expression induction” value was 38.2 ± 51.
For `Cc1ccc(N)cc1O` [5-Amino-2-methylphenol] (200 µM), the “CD86 surface expression induction” value was -0.96 ± 6.3.
`Oc1ccc(/C=C/c2cc(O)cc(O)c2)cc1` [Resveratrol] (100 µM) was tested, and the “CD86 surface expression induction” value was -3.05 ± 3.9.
In the case of `CCCCC1C(=O)N(c2ccccc2)N(c2ccc(O)cc2)C1=O` (stereo not given) [Oxyphenbutazone] (10 µM), the “CD86 surface expression induction” value is reported as 24.6 ± 15.
In the case of `O=c1n(CC2CO2)c(=O)n(CC2CO2)c(=O)n1CC1CO1` (stereo not given) [Triglycidyl isocyanurate] (10 µM), the “CD86 surface expression induction” value is reported as 0.85 ± 1.2.
In the case of `O=C(O)c1cc(O)c2ccccc2c1O` [1,4-dihydroxy-2-naphthoic acid*] (10 µM), the “CD86 surface expression induction” value is reported as 290 ± 51.
